Here are results for 39 compounds from PubChem BioAssay (NCATS).

Inconclusive results are not listed. A call without a number means that no potency is given here. Values without a mark were called inactive. Calls of active or inactive are those of the source. Calls follow the shape of the full dose curve. Bridge positions count the residues as written; N and C are the ends. Square brackets hold non-standard residues; d marks the D form. Peptide text beside a SMILES is read from it. hArg = N=C(N)NCCCC[C@H](N)C(=O)O; Mpa = O=C(O)CCS

Chain of Nucleoprotein (Lymphocytic choriomeningitis virus (strain Armstrong)) (P09992 whole entry, looked up): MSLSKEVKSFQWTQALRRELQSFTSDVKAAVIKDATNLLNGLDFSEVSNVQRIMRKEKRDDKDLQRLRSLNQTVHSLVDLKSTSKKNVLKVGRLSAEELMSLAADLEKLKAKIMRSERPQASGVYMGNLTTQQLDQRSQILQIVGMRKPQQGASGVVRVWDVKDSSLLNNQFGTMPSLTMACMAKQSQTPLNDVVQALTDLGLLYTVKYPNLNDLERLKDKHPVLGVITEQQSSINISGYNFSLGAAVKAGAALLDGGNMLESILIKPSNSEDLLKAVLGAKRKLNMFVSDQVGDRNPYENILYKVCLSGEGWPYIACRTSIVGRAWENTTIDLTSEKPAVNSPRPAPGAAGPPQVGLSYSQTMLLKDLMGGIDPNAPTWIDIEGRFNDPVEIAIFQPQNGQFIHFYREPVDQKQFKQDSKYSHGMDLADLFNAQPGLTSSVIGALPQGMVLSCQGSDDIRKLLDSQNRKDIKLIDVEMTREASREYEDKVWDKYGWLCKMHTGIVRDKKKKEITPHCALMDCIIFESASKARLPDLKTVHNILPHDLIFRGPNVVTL

The test has as its target Nucleoprotein (Lymphocytic choriomeningitis virus (strain Armstrong)) (UniProt P09992). Description: qHTS for Inhibitors of the Functional Ribonucleoprotein Complex (vRNP) of Lymphocytic Choriomeningitis Arenaviruses (LCMV): LCMV Primary Screen - GLuc reporter signal (AID 1347086). Also: nearly all actives have a fitted effect of over 70% in size. The following applies: LCMV minigenome vRNP cell assay, Gaussia luciferase reporter; series mostly up to 57.5 µM. For orientation: Quantitative high-throughput screening tests each substance at several concentrations.
Take `N[C@@H](CSSC[C@H](N)C(=O)O)C(=O)O`: the activity change, negative = inhibition was 13.5% [at 0.757 µM].
Turning to `O=C(/C=C/c1ccccc1)NCCO`, the Potency entry is “inactive”.
The same measure, in the same setting: the value for `CCCCC(=O)O[C@]1(C(=O)CO)CC[C@H]2[C@@H]3CCC4=CC(=O)CC[C@]4(C)[C@H]3[C@@H](O)C[C@@]21C` was “inactive”; that for `NS(=O)(=O)c1cc2c(cc1Cl)NCNS2(=O)=O` was “inactive”.
With `Oc1ccc(O)cc1`, the Potency result was “inactive”.
Regarding `CCNC(=O)NCCCOc1cccc(CN2CCCCC2)c1`, the Potency result is “inactive”.
As for `NCC(=O)O`, the Potency entry is “inactive”.
As for `CC(C)NC(=O)c1ccc(C=O)cc1`, the Potency entry is “inactive”.
Consider `CN(C)CCCSc1ccccc1NC(=O)/C=C/c1ccccc1`, for which the Potency entry was “inactive”.
Same read-out and setting: the value for `O=C(CCN1CCN(CCO)CC1)N1c2ccccc2Sc2ccc(C(F)(F)F)cc21` was “inactive”; that for `c1ccc(CC2=NCCN2)cc1` was “inactive”.
`C[C@@H](O)[C@H](N)C(=O)O`: the Potency result was “inactive”.
Regarding `CC(=O)OCC(=O)[C@@]12N=C(C)O[C@@H]1C[C@H]1[C@@H]3CCC4=CC(=O)C=C[C@]4(C)[C@H]3[C@@H](O)C[C@@]12C`, the Potency entry was “inactive”.
For the compound `Cc1ccc(C(=O)Oc2ccc(C(O)CNC(C)(C)C)cc2OC(=O)c2ccc(C)cc2)cc1` (centres undefined), the Potency result is “inactive”.
Turning to `OC1C(O)C(O)C(O)C(O)C1O` (centres undefined), the Potency entry is “inactive”.
Take `O=C(O)CCC(=O)OC[C@@H](NC(=O)C(Cl)Cl)[C@H](O)c1ccc([N+](=O)[O-])cc1`: the Potency result is “inactive”.
On to `NC(=O)[C@@H]1CSSCCC(=O)N[C@@H](CCCCN=C(N)N)C(=O)NCC(=O)N[C@@H](CC(=O)O)C(=O)N[C@@H](Cc2c[nH]c3ccccc23)C(=O)N2CCC[C@H]2C(=O)N1` ([Mpa][hArg]GDWPC-NH2; disulfide 1-7), for which the Potency result is “inactive”.
As for `CCOc1ccc(NC(C)=O)cc1`, the Potency result is “inactive”.
Same read-out and setting: the value for `COc1ccc2nc(NC(=O)Nc3ccccc3)sc2c1` was “inactive”; that for `Cc1c(N)cccc1C(F)(F)F` was “inactive”.
As for `CC(=O)[C@@]1(O)CC[C@H]2[C@@H]3C[C@H](C)C4=CC(=O)CC[C@]4(C)[C@H]3CC[C@@]21C`, the Potency entry was “inactive”.
On to `CCCCCCCCNC(C)C(O)c1ccc(SC(C)C)cc1` (centres undefined), for which the Potency entry was “inactive”.
Same read-out and setting: the result for `CN(Cc1cc(Br)cc(Br)c1N)C1CCCCC1` reads “inactive”; that for `OCCN1CCN(CCCN2c3ccccc3C=Cc3ccccc32)CC1`, “inactive”.
For `N=C(N)c1ccc(OCCCOc2ccc(C(=N)N)cc2)cc1`, the Potency entry is “inactive”.
On to `O=C(COc1ccc(Cl)cc1)N1CCN(Cc2ccc3c(c2)OCO3)CC1`, for which the Potency entry is “inactive”.
As to `COc1ccc(CN(CCN(C)C)c2ncccn2)cc1`, the Potency result is “inactive”.
As for `CN1CCC(N(Cc2cccs2)c2ccccc2)CC1`, the Potency entry was “inactive”.
For `CC(=O)O[C@H]1C[C@@H]2CC[C@@H]3[C@H](CC[C@@]4(C)[C@H]3C[C@H]([N+]3(C)CCCCC3)[C@@H]4OC(C)=O)[C@@]2(C)C[C@@H]1N1CCCCC1`, the Potency result is “inactive”.
For `CCCN(CCC)C(=O)C(CCC(=O)OCCCN1CCN(CCOC(=O)Cc2c(C)n(C(=O)c3ccc(Cl)cc3)c3ccc(OC)cc23)CC1)NC(=O)c1ccccc1` (centres undefined), the Potency result was “inactive”.
Still for that read-out and setting: the result for `COc1ccc2cc(C=O)ccc2c1` reads “inactive”; that for `CC1(C)[C@@H]2CC[C@@]1(C)C(=O)C2`, “inactive”.
As to `CCNC(=O)NCc1cccc(Cl)c1`, the Potency entry was “inactive”.
`CC(C)NCCCC1(C(N)=O)c2ccccc2-c2ccccc21`: the Potency entry was “inactive”.
With `O=C1c2ccccc2C(=O)C1c1ccc(Br)cc1`, the Potency entry is “inactive”.
With `C/C=C(/C(=C/C)c1ccc(O)cc1)c1ccc(O)cc1`, the Potency entry is “inactive”.
As to `Oc1cccc2[nH]ccc12`, the Potency result is “inactive”.
On to `CCOC(=O)OC(C)OC(=O)[C@@H]1N2C(=O)[C@@H](NC(=O)[C@H](N)c3ccccc3)[C@H]2SC1(C)C` (some centres undefined), for which the Potency result was “inactive”.
As for `O=C(CN1CCN(Cc2ccc3c(c2)OCO3)CC1)N1c2ccccc2Sc2ccccc21`, the Potency entry was “inactive”.
